Drawing on PubChem BioAssay (NCI), this text covers growth inhibition for 20 compounds.

Structures are written as SMILES. Compounds without any hit were thinned out: in the full panel of roughly 79,000, 15% have a hit. Values without a mark were called inactive. Calls of active or inactive are those of the source. Rule as the data show it: active = growth inhibition above about 70%; inactive = the rest.

A short description of experiment [1]: NCI Yeast Anticancer Drug Screen. Data for the rad50 strain (AID 155).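 Also: 0% = growth of vehicle-only cultures of the same strain.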 The following applies: S. cerevisiae rad50 strain growth inhibition; at 50.0 µM; stronger effect = higher value. The method in brief:
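Readout: growth inhibition relative to vehicle-treated cultures. Compound exposure was carried out in a genetically defined yeast strain deficient in DNA damage repair.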

Experiment [2] is described as follows: NCI Yeast Anticancer Drug Screen. Data for the mec2-1 strain (AID 157). The following applies: S. cerevisiae mec2-1 strain, at 50.0 µM, stronger effect = higher value. In a few lines: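 Cells of the genetically defined mec2-1 yeast strain are incubated with test compound. Inhibition of growth is calculated against vehicle-treated controls.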
A short description of experiment [3]: NCI Yeast Anticancer Drug Screen. Data for the sgs1 mgt1 strain (AID 161).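 Also: 0% = growth of cultures given vehicle only.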 The following applies: S. cerevisiae sgs1 mgt1 strain, at 50.0 µM, stronger effect = higher value. In a few lines:
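Inhibition of yeast growth, normalised to vehicle-treated controls, is reported for a strain bearing genetic alterations in DNA damage repair.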

Experiment [4] can be described thus: NCI Yeast Anticancer Drug Screen. Data for the cln2 rad14 strain (AID 165).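 Also: 0% = growth equal to vehicle treated cultures.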 To be noted: S. cerevisiae cln2 rad14 strain, at 50.0 µM, stronger effect = higher value. In a few lines: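 The screen exposed genetically defined yeast (cln2 rad14) to test compounds and scored growth inhibition relative to vehicle-treated controls.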
The nature of experiment [5]: NCI Yeast Anticancer Drug Screen. Data for the bub3 strain (AID 167). The following applies: S. cerevisiae bub3 mutant strain, at 50.0 µM, stronger effect = higher value. In a few lines: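 Readout: yeast growth inhibition, expressed relative to vehicle-only wells. The test organism is a mutant strain from a panel with lesions in DNA repair or checkpoint genes.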
Experiment [6] is described as follows: NCI Yeast Anticancer Drug Screen. Data for the mlh1 rad18 strain (AID 175). The following applies: S. cerevisiae mlh1 rad18 strain growth inhibition; at 50.0 µM; stronger effect = higher value. In a few lines:
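Compound-treated yeast growth, normalised to vehicle controls. Strain bears defined DNA repair mutations.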

For `Cc1ccc(S(=O)(=O)N/N=C2/C(=O)N(c3ccc(Cl)cc3C)C(=O)C(=O)C2c2nc3ccccc3s2)cc1` (stereo not given), the growth inhibition was 0.85% in experiment [1]; 20.7% in experiment [2]; 1.85% in experiment [3]; 7.5% in experiment [4]; -2.1% in experiment [5]; 11.2% in experiment [6].
As for `COC1OC2COC(c3ccccc3)OC2C(O)C1N=[N+]=[N-]` (stereo not given), the growth inhibition in experiment [1] is 3.4%; in experiment [2] it was 0.7%; in experiment [3], -1.35%; in experiment [4], -19.9%; in experiment [5] it was -4.4%; in experiment [6], 7.9%.
Take `O=C1C=C(CCC2=CC(=O)c3ccccc3C2=O)C(=O)c2ccccc21`: the growth inhibition in experiment [1] was 4.65%; in experiment [2] it was -23.5%; in experiment [3] it was -26.9%; in experiment [4] it was -10.9%; in experiment [5] it was -26.5%; in experiment [6], -28.6%.
With `C1COC(C2=NCCO2)=N1`, the growth inhibition is -12.5% in experiment [1]; 2.6% in experiment [2]; -14.1% in experiment [3]; -42% in experiment [4]; 6.1% in experiment [5]; -0.4% in experiment [6].
For `CNC(=O)c1ccc(/C=C/c2c[nH]c3ccccc23)[n+](C)c1`, the growth inhibition is -24.9% in experiment [1]; -7.9% in experiment [2]; -9.05% in experiment [3]; -11.2% in experiment [4]; -2.65% in experiment [5]; -13.3% in experiment [6].
With `O=COCc1ccc(Cl)cc1Cl`, the growth inhibition in experiment [1] is 16.9%; in experiment [2], -2.75%; in experiment [3] it was -5.65%; in experiment [4], 5%; in experiment [5], -1.35%; in experiment [6], -11.7%.
In the case of `CC1(C)C2CCC1(C)C(NC(N)=O)C2` (stereo not given), the growth inhibition in experiment [1] is -10%; in experiment [2], 6.45%; in experiment [3] it was -8.95%; in experiment [4], -6.6%; in experiment [5], 2.3%; in experiment [6] it was 10.5%.
Turning to `CC(C)(O)c1cc(=O)n(-c2ccccc2)[nH]1`, the growth inhibition in experiment [1] was -6%; in experiment [2] it was -6.3%; in experiment [3] it was 6.55%; in experiment [4], -64.8%; in experiment [5] it was -18%; in experiment [6], -5.1%.
Regarding `C=C(C)CC(O)CCCCC` (stereo not given), the growth inhibition in experiment [1] is 15.1%; in experiment [2] it was -5.85%; in experiment [3], 19.7%; in experiment [4] it was -33.9%; in experiment [5] it was 17.3%; in experiment [6], -13.3%.
On to `COC(=O)NC1CCCCC1`, for which the growth inhibition is -2.5% in experiment [1]; -13.8% in experiment [2]; -4.6% in experiment [3]; 20.6% in experiment [4]; -8.2% in experiment [5]; -6.35% in experiment [6].
Consider `Oc1ccccc1-c1n[nH]c(=S)n1/N=C/c1ccc(-c2ccc(Br)cc2)o1`, for which the growth inhibition in experiment [1] is -30.5%; in experiment [2] it was -19.2%; in experiment [3], -29.2%; in experiment [4], -4.35%; in experiment [5], -20.1%; in experiment [6] it was -42.9%.
Consider `NC(N)=N/N=C/c1oc(-c2ccc(S(=O)(=O)O)o2)c(-c2ccc(S(=O)(=O)O)o2)c1[N+](=O)[O-]`, for which the growth inhibition is -21.4% in experiment [1]; 9.6% in experiment [2]; -22% in experiment [3]; 6.6% in experiment [4]; -3.35% in experiment [5]; 0.95% in experiment [6].
Consider `N#CCCc1ccnc2ccccc12`, for which the growth inhibition was 1.7% in experiment [1]; -6.4% in experiment [2]; 1.25% in experiment [3]; -43% in experiment [4]; -3.8% in experiment [5]; -14.8% in experiment [6].
For `CC(NC(=O)N=Nc1ccccc1)C(=O)O` (stereo not given), the growth inhibition in experiment [1] was -3.05%; in experiment [2] it was -8.95%; in experiment [3] it was -9.6%; in experiment [4], -39%; in experiment [5], -11.1%; in experiment [6], 6.2%.
Take `Clc1ccccc1/C=C1\c2ccc(Br)cc2-c2cccc[n+]21`: the growth inhibition in experiment [1] is 92.1% (active); in experiment [2], 95.8% (active); in experiment [3] it was 95.5% (active); in experiment [4] it was 91.4% (active); in experiment [5], 93% (active); in experiment [6], 95.7% (active).
As for `CC(C(O)C(F)(F)F)[N+](C)(C)C` (stereo not given), the growth inhibition in experiment [1] was 34.8%; in experiment [2] it was 5.85%; in experiment [3] it was 1.8%; in experiment [4] it was -13.8%; in experiment [5], 10.1%; in experiment [6], 28%.
As to `CC1=CC(C)(C)SC(=S)N1`, the growth inhibition in experiment [1] is 24.9%; in experiment [2], 5.3%; in experiment [3], 19.8%; in experiment [4] it was -60.6%; in experiment [5], -3.35%; in experiment [6] it was 29.3%.
As to `N#CCC(=O)N/N=C/c1ccccc1`, the growth inhibition is 8.3% in experiment [1]; -27.1% in experiment [2]; 0.55% in experiment [3]; 9.95% in experiment [4]; -5.85% in experiment [5]; 9.4% in experiment [6].
Take `COCCCN(Cc1cc(OC)c(OC)c(OC)c1)C(=S)Nc1cccc(SC)c1`: the growth inhibition is 13.8% in experiment [1]; -19.4% in experiment [2]; 40.5% in experiment [3]; 25.6% in experiment [4]; 51.2% in experiment [5]; 16.6% in experiment [6].
As to `O=[N+]([O-])c1cc(C(F)(F)F)ccc1Cl`, the growth inhibition was -11.2% in experiment [1]; 10.3% in experiment [2]; -5.85% in experiment [3]; 31.3% in experiment [4]; -12.9% in experiment [5]; -27.8% in experiment [6].
